LGR2 antag – inhibitors of bursicon-induced Drosophila LGR2 receptor cAMP signaling; HEK293 LGR2, CRE-luciferase, bursicon-stimulated, 4 h; inhibition, % at 9.99 µM; actives 0.35% (n = 380,000); AID 720647;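 active means drop in luminescence signal, shown as inhibition above about 50% in the replicate tests, limit read from the data, passing the limit was not always enough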;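 further: agonist challenge used bursicon conditioned medium at about half maximal strength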
NCOA2 inhibitor – inhibits human steroid receptor coactivator 2 | Q15596 | actives 0.17% (n = 370,000) | inhibition, % at 9 µM | HEK293 GAL4-SRC2 luciferase reporter, luminescence;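 active means inhibition above the mean inhibition of all tested compounds plus 3 SD, set per campaign, cut at about 52% in these data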
NCOA1 inh – inhibitors of human steroid receptor coactivator 1 (SRC1) | Q15788 | HEK293 GAL4-SRC1 luciferase reporter, luminescence | inhibition, % at 3.6 µM | actives 0.12% (n = 360,000) | AID 588354;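 active means inhibition above the campaign mean plus 3 SD, with each screening campaign given its own cutoff, cut at about 60% in these data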
NCOA3 inh – human NCOA3 inhibition; inhibition, % at 3.6 µM; HEK293 GAL4-SRC3 luciferase reporter, luminescence; actives 0.17% (n = 360,000); AID 588352;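 active means inhibition above a per-campaign cutoff, the mean of all compounds plus 3 SD, cut at about 60% in these data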;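 further: higher means less SRC3-driven luciferase light from the GAL4 reporter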
NR5A2 inv ag – suppresses constitutive activity of human LRH-1; inhibition, % at 3.6 µM; actives 0.13% (n = 360,000); AID 602396; O00482; HEK293T StAR-luciferase reporter, LRH-1 transfected, 24 h;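 active means inhibition above the mean inhibition of all tested compounds plus 3 SD, cut at about 73% in these data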
A number is an active result. Most compounds without a hit are left out; they make up all but 0.45% or so of the library.

How did NCCOc1ccccc1-c1ccccc1 do in these assays?
NCOA2 inhibitor: inactive; NCOA1 inh: inactive; NCOA3 inh: inactive; NR5A2 inv ag: inactive

Results for CC(C)(C)c1nnc(N/N=C/c2cc(Br)ccc2O)n(N)c1=O ?
LGR2 antag: inactive; NCOA2 inhibitor: inactive; NCOA1 inh: 67; NCOA3 inh: 76; NR5A2 inv ag: inactive

Results for c1ccc(-c2nc(-c3nccc4ccccc34)oc2-c2ccccc2)cc1 ?
LGR2 antag: 60; NCOA2 inhibitor: inactive; NCOA1 inh: inactive; NCOA3 inh: inactive; NR5A2 inv ag: inactive

Results for O=[N+]([O-])c1ccc(N2CCN(Cc3ccccc3)CC2)c2c1no[n+]2[O-] ?
LGR2 antag: 102; NCOA2 inhibitor: inactive; NCOA1 inh: inactive; NCOA3 inh: inactive; NR5A2 inv ag: inactive

How did CCCS(=O)(=O)Nc1ccc(Nc2c3ccccc3nc3ccccc23)c(OC)c1 do in these assays?
LGR2 antag: inactive; NCOA2 inhibitor: inactive; NCOA1 inh: 66; NCOA3 inh: 70; NR5A2 inv ag: inactive

What do the screens show for `COc1ccc(NC(=O)N2CCCCN3[C@@H](CO)[C@H](c4ccc(-c5ccccc5C)cc4)[C@@H]3C2)cc1`?
LGR2 antag: inactive

What do the screens show for `COc1cc(N)ccc1Nc1c2ccccc2nc2ccccc12`?
NCOA1 inh: inactive; NCOA3 inh: inactive; NR5A2 inv ag: inactive

Results for O=C(Nc1cccc(-c2ccc(N3CCCCC3)nn2)c1)C(F)(F)F ?
LGR2 antag: 82; NCOA2 inhibitor: inactive; NCOA1 inh: inactive; NCOA3 inh: inactive; NR5A2 inv ag: inactive

How did COc1ccc(S(=O)(=O)N(C)C[C@@H]2OCCCC[C@@H](C)Oc3ccc(NS(=O)(=O)c4ccc(Cl)cc4)cc3C(=O)N([C@@H](C)CO)C[C@H]2C)cc1 do in these assays?
LGR2 antag: inactive

What do the screens show for `Cc1ccc2nc(-c3ccc(NC(=O)C(C)Sc4nncs4)cc3)sc2c1` (stereo unspecified)?
LGR2 antag: 58; NCOA2 inhibitor: inactive; NCOA1 inh: inactive; NCOA3 inh: inactive; NR5A2 inv ag: inactive

Results for COc1ccc(OCc2n(CC(=O)OC3CC(C)CCC3C(C)C)c3ccccc3[n+]2C)cc1 (stereo unspecified) ?
LGR2 antag: inactive; NCOA2 inhibitor: inactive; NCOA1 inh: inactive; NCOA3 inh: inactive; NR5A2 inv ag: inactive

What do the screens show for `O=C1Cc2c([nH]c3ccc([N+](=O)[O-])cc23)-c2ccccc2N1`?
LGR2 antag: 76; NCOA2 inhibitor: inactive; NCOA1 inh: inactive; NCOA3 inh: 73; NR5A2 inv ag: inactive

What do the screens show for `COc1ccc2oc(=O)c(C(=O)Nc3ccccc3O)cc2c1`?
LGR2 antag: inactive; NCOA2 inhibitor: inactive; NCOA1 inh: inactive; NCOA3 inh: inactive; NR5A2 inv ag: inactive

What do the screens show for `CCOc1ccc(OCc2cccc(C(=O)O)c2)cc1`?
LGR2 antag: 102; NCOA2 inhibitor: inactive; NCOA1 inh: inactive; NCOA3 inh: inactive; NR5A2 inv ag: inactive

Results for CN(C)c1ccc(N=Nc2nccs2)cc1 ?
LGR2 antag: 86; NCOA2 inhibitor: inactive; NCOA1 inh: inactive; NCOA3 inh: inactive; NR5A2 inv ag: inactive

What do the screens show for `O=C(C[C@H]1CC[C@@H](NS(=O)(=O)c2ccc(F)cc2)[C@@H](CO)O1)NCc1ccccc1F`?
LGR2 antag: inactive

How did COc1ccc(-c2cn(-c3ccc(OC)cc3)c3[n+]2-c2ccccc2CC3)cc1 do in these assays?
LGR2 antag: inactive; NCOA2 inhibitor: inactive; NCOA1 inh: inactive; NCOA3 inh: 69; NR5A2 inv ag: inactive

What do the screens show for `CCOc1ccc(-c2ccc(SCC(=O)Nc3nnc(CC)s3)nn2)cc1`?
LGR2 antag: inactive; NCOA2 inhibitor: inactive; NCOA1 inh: inactive; NCOA3 inh: inactive; NR5A2 inv ag: inactive

How did COc1ccc(-c2n(CC(=O)OC3CC(C)CCC3C(C)C)c3ccccc3[n+]2C)cc1 (stereo unspecified) do in these assays?
LGR2 antag: inactive; NCOA2 inhibitor: inactive; NCOA1 inh: inactive; NCOA3 inh: 70; NR5A2 inv ag: inactive

How did N#CC1=C(N)NC(=S)C(C(N)=O)C1c1ccc(Cl)cc1Cl (stereo unspecified) do in these assays?
LGR2 antag: 69; NCOA2 inhibitor: inactive; NCOA1 inh: inactive; NCOA3 inh: inactive; NR5A2 inv ag: inactive

Results for CN(C)c1ccc(N=Nc2ccccc2Br)cc1 ?
LGR2 antag: inconclusive; NCOA2 inhibitor: inactive; NCOA1 inh: inactive; NCOA3 inh: inactive; NR5A2 inv ag: inactive

What do the screens show for `O=c1[nH]c(=O)n(C2CC(O)C(CO)O2)cc1I` (stereo unspecified)?
LGR2 antag: inactive; NCOA2 inhibitor: inactive; NCOA1 inh: inactive; NCOA3 inh: inactive; NR5A2 inv ag: inactive

How did CN1C[C@@H]2[C@H](c3ccccc31)[C@H](CO)N2C(=O)Nc1ccccc1 do in these assays?
LGR2 antag: inactive
